Screening results deposited in PubChem BioAssay by several laboratories.
This is one part of a sample in which hits are shown more often than they occur.
Candida biofilm – kills Candida albicans biofilms. C. albicans biofilm + clotrimazole, Alamar Blue. inhibition, % at 6 µM. 85,000 tested, 0.14% active. AID 834;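 active means inhibition above 20%; inactive means inhibition below 20%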;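 further: preformed 24 hr biofilms exposed to compound for 48 hr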
HePTP inh – human HePTP phosphatase inhibition; inhibition, % at 20 µM; 110,000 tested, 0.64% active; P35236; recombinant HePTP phosphatase activity, OD absorbance; in the data active means inhibition above about 50%
D1 allo mod – allosteric modulators of human D1 dopamine receptor; B-score at 10 µM; HEK293 D1, CRE-luciferase, dopamine EC30 potentiation; actives deviate in either direction; AID 641; P21728; 58,000 tested, 5.9% active;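 active means luminescence count or its row- and column-corrected plate score outside the 99.7% band of the plate's sample wells, on either side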
Target sequence (P21728 whole entry, looked up): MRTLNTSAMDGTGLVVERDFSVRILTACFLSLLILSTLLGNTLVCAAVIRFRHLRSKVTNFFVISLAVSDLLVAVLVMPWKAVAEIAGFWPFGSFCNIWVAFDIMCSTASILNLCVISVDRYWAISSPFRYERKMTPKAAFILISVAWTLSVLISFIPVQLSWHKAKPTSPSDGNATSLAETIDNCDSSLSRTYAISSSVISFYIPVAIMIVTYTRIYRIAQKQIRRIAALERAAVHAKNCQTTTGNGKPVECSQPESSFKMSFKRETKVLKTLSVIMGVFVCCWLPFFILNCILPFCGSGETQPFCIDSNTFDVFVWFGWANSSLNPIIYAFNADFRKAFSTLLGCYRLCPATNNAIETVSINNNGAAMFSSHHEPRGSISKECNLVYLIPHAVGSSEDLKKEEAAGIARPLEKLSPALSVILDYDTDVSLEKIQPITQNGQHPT
FXIIa mix inh – blocks human factor XIIa in pooled compound mixtures | P00748 | 62,000 tested, 0.2% active | purified FXIIa, fluorogenic substrate | inhibition, % at 5 µM
FXIa mix inh – factor XIa (human) inhibition, mixture screen; AID 680; purified FXIa, fluorogenic substrate, pooled mixtures; P03951; inhibition, % at 5 µM; 62,000 tested, 0.19% active;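 further: each value is inhibition by a whole ten-compound pool holding the compound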
TNAP act DEA – activators of human TNAP at intermediate phosphate acceptor; P05186; purified TNAP, CDP-star luminescence, 100 mM DEA, 30 min; hits give high values; scale: 0 levamisole-inhibited, 1 vehicle-only enzyme; activation factor at 20 µM; 64,000 tested, under 10 active;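 active means activation factor of at least 2 at 20 µM, relative to controls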
A number is an active result; i = inactive; nt = no result given; ! = not confirmed by another sample. Unless noted, no stated cut-off is given here; in the data, active means inhibition above about 20% (passing the limit was not always enough); inactive means the rest.

SMILES	Candida biofilm	HePTP inh	D1 allo mod	FXIIa mix inh	FXIa mix inh	TNAP act DEA
Cc1ccc(C)n1Cc1ccc(C(=O)O)cc1	i	104!	nt	nt	nt	i
Cc1c(OCC(=O)c2ccccc2)ccc2c3c(c(=O)oc12)CCC3	nt	i	nt	nt	nt	nt
Cc1ccc(NC(=O)C2COc3ccccc3O2)cc1 (stereo unspecified)	nt	i	nt	nt	nt	nt
N/C(=N\OC(=O)c1ccc(F)cc1)c1cccnc1	nt	i	nt	nt	nt	nt
CC(C)Sc1nc2c(cnn2-c2ccc(F)cc2)c(=O)[nH]1	i	i	nt	i	i	i
CCCN1C(=O)C(O)(C2CC(=O)CC(C)(C)O2)c2ccccc21 (stereo unspecified)	i	i	i	22.0	i	i
O=C(c1cccc([N+](=O)[O-])c1)c1ccc2c(c1)C(=O)NC2=O	nt	104.2	nt	nt	nt	nt
COc1cccc2cc(-c3nc(-c4cccs4)cs3)c(=O)oc12	i	i	-2.4	i	i	i
Cc1cccc(N2CCN(C(=O)c3cc4c(=O)n(C)c5ccccc5c4n3C)CC2C)c1 (stereo unspecified)	i	i	-4.8	nt	i	i
c1coc(-c2nc3c4c5c(sc4ncn3n2)CCCC5)c1	i	i	i	i	i	i
CCOc1cc(C(=O)Nc2cc(C(=O)OC)ccc2C(=O)OC)cc(OCC)c1OCC	nt	i	nt	nt	nt	nt
CCSc1nnnn1-c1ccccc1	i	nt	nt	nt	nt	nt
Cc1cc(C)nc(SCc2ccccc2Cl)n1	nt	i	nt	nt	nt	nt
COc1ccc(-c2nnc(SCC(=O)NCc3cccs3)n2C(C)C)cc1	i	nt	nt	nt	nt	nt
O=C(Nc1ccc(OC(F)(F)F)cc1)c1cccc(Br)c1	nt	i	nt	nt	nt	nt
CCCC(=O)Nc1cc2nn(-c3ccc(C)cc3)nc2cc1C	nt	i	nt	nt	nt	nt
CCOC(=O)N1CCC(N2C(=O)c3cc(C(=O)NC4CCCCC4)ccc3C2O)CC1 (stereo unspecified)	i	i	i	i	24.8	i
COc1ccc(/C=C\C(=O)C2C(=O)c3ccccc3C2=O)cc1	nt	i	nt	nt	nt	nt
Cc1ccc2c(c1)N(C(=O)c1ccco1)C(C)(C)c1ssc(=S)c1-2	64.0	i	nt	nt	nt	nt
Cc1ccc(-c2cc(C(=O)O)c3cc(Br)ccc3n2)o1	nt	104.0	nt	nt	nt	nt
COc1ccc(N2C(=O)C3CCCN3C2c2cccc(C)c2)cc1Cl (stereo unspecified)	i	i	i	22.6	i	i
CCn1c(NC2CCCCC2)nc2ccccc21	i	i	-3.4	i	i	i
CCNc1nc(NCC)nc(Nn2cnnc2)n1	i	i	i	i	i	i
CC1=NN(c2ccc(C(=O)O)cc2)C(=O)/C1=C\c1ccc(-c2cccc(C(=O)O)c2)o1	nt	101	nt	nt	nt	nt
O=S(=O)(NN=Cc1cn(-c2ccccc2)nc1-c1ccco1)c1ccccc1	nt	i	nt	nt	nt	nt
SMILES	Candida biofilm	HePTP inh	D1 allo mod	FXIIa mix inh	FXIa mix inh	TNAP act DEA
CC(NC(=O)c1ccccc1Cl)c1ccccc1 (stereo unspecified)	nt	97.6	nt	nt	nt	nt
COc1ccc(-c2cn3cc(C)ccc3n2)cc1OC	i	i	-6.5	i	i	i
c1cc(-c2nc3ccccc3o2)nc(-c2nc3ccccc3o2)c1	i	i	i	i	i	i
O=C(NNC(=O)c1c(F)c(F)c(F)c(F)c1F)c1ccccc1	nt	i	nt	nt	nt	nt
O=C(NC(Nc1ccc([N+](=O)[O-])cc1)C(=O)c1ccccc1)c1ccco1 (stereo unspecified)	nt	i	nt	nt	nt	nt
COc1cccc(C2NC(=O)NC(C)=C2C(=O)Nc2cccc(C)c2C)c1 (stereo unspecified)	i	i	i	21	i	i
CCOC(=O)c1cc2c(=O)n3ccccc3nc2n(Cc2ccccc2Cl)c1=N	i	i	nt	nt	nt	i
CCOc1ccc(S(=O)(=O)N(CC(=O)O)c2ccc(C)cc2)cc1	i	i	i	48	i	i
Cc1[nH]c2ccccc2c1-c1nc2ccccc2[nH]1	i	i	-2.72	i	i	i
Fc1ccc(Cc2nnc(-c3cccs3)o2)cc1	24.1	i	i	i	i	i
Cc1ccc(-c2nnc3ccc(SCC(=O)N4CCCCC4)nn23)cc1	i	i	i	i	i	i
COc1ccc(OCCCC(=O)NCC(C)C)cc1	64	nt	nt	nt	nt	nt
N=C1S/C(=C\c2ccc(-c3cccc([N+](=O)[O-])c3)o2)C(=O)N1c1ccc2c(c1)OCO2	nt	i	nt	nt	nt	nt
CCOC(=O)Cn1nc(-c2ccccc2)nc1-c1ccccc1	i	i	-3.5	i	i	i
COc1ccc(NC(=O)Nc2nnc(-c3ccc(C)cc3)s2)cc1	nt	i	nt	nt	nt	nt
Cc1ccccc1N(C=O)C(=O)C1C(C)C2C=CC1C21CC1 (stereo unspecified)	nt	104.7	nt	nt	nt	nt
CC(C)(C)C1(C)OC(O)(C(Cl)Cl)CC1=O (stereo unspecified)	nt	i	nt	nt	nt	nt
O=C1CC(c2ccccc2)=NN1c1nc2ccccc2s1	nt	i	nt	nt	nt	nt
O=C1NC(=S)S/C1=C/c1ccc(O)c(Br)c1	nt	103.6	nt	nt	nt	nt
COc1ccc(Cc2nnc3n2N=C(c2cc4ccccc4o2)CS3)cc1OC	i	i	3	i	i	i
O=C(NCc1ccco1)C(Cc1ccccc1)N1C(=O)c2ccccc2C1=O (stereo unspecified)	i	i	i	i	26	i
O=C(Nc1ccc(N2CCOCC2)c(Cl)c1)c1ccc(Br)o1	i	i	-5	i	i	i
C=C(C)CNC(=S)Nc1ccccn1	nt	103.0	nt	nt	nt	nt
CC(C)n1c(-c2ccc(N(C)C)cc2)nc2ccccc21	i	i	-4.6	i	i	i
O=C(CN(Cc1ccco1)C(=O)CNS(=O)(=O)c1ccc(F)cc1)NCc1ccc(F)cc1	i	i	i	i	i	6.1
SMILES	Candida biofilm	HePTP inh	D1 allo mod	FXIIa mix inh	FXIa mix inh	TNAP act DEA
CCn1c(-c2ccc(N(C)C)cc2)nc2ccccc21	i	i	-4.9	i	i	i
O=C(c1csc2c1CCCC2)N1CCN(c2ncccn2)CC1	i	i	i	i	i	i
CCOC(=O)C(C)n1cnc2sc3c(c2c1=O)CCC3 (stereo unspecified)	i	i	i	i	i	i
Cc1cccc(NC(=O)Nc2ccc(C#N)cc2)n1	i	i	-5.2	i	i	i
O=C(O)c1ccc2c(c1)C(=O)N(c1ccc(-c3nc4cc(N5C(=O)c6ccc(C(=O)O)cc6C5=O)ccc4[nH]3)cc1)C2=O	nt	101.3	nt	nt	nt	nt
Cc1ccc(NC(=O)CN(C)S(=O)(=O)c2cccc3cccnc23)cc1	23	i	i	i	i	i
Cc1ccc(O)c(N=CC2=C(O)c3ccccc3C2=O)c1	i	i	i	i	i	i
N#Cc1c(N)c(C(=O)c2ccccc2)n2c1CCC2	i	i	i	i	i	i
CC(=O)NS(=O)(=O)c1ccc(NC(=O)c2ccc([N+](=O)[O-])cc2[N+](=O)[O-])cc1	nt	70	nt	nt	nt	nt
O=C1CC(Nc2ccc(N3CCOCC3)cc2)C(=O)N1c1cccc(Cl)c1 (stereo unspecified)	nt	i	nt	nt	nt	nt
COc1ccc(CCNC(=O)CN(c2ccc(C)cc2)S(=O)(=O)c2ccc(F)cc2)cc1OC	nt	i	nt	nt	nt	nt
Cc1ccc(S(=O)(=O)c2cc3c(=O)n4cc(C)ccc4nc3n(CC3CCCO3)c2=N)cc1 (stereo unspecified)	i	i	i	i	i	i
Nc1nc(-c2ccccc2)cc(N2CCOCC2)n1	nt	106	nt	nt	nt	nt
CCCC(=O)Nc1ccc(-c2nc3cc(C)ccc3o2)cc1	i	i	-5.1	i	i	i
Cc1no[n+]([O-])c1COc1cccc(/C=C2\SC(=S)NC2=O)c1	nt	i	nt	nt	nt	nt
